High-throughput results from PubChem BioAssay.
In the library only some 2.4% were active in any assay of this set; here they are far more common.
D2 PAM-1: human D2 receptor positive allosteric modulation; potentiation, % (test concentration not listed); DiscoveRx D2 beta-arrestin cells, luminescence, 90 min; 100% = 57 uM dopamine signal; 360,000 compounds, 0.23% hits; P14416; in the data active = potentiation above about 50%; inconclusive = mostly about 30% to 49%
Target sequence (P14416 whole entry, looked up): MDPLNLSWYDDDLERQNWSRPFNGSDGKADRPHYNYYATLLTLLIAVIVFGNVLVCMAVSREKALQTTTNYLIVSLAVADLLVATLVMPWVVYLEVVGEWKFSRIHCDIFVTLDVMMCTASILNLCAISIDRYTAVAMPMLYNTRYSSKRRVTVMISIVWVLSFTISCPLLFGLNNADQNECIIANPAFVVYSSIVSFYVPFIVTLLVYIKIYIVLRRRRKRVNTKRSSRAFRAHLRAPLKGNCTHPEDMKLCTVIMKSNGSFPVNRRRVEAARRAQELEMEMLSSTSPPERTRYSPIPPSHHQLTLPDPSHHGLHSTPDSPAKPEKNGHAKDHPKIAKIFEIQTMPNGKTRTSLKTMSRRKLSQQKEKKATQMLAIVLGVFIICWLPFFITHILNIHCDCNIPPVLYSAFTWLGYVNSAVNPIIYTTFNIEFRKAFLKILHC
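PathHunter D2 cells, attached overnight at 37 deg C, received compound in DMSO plus dopamine at EC20 (50 nM final) for 90 min at 37 deg C. Beta-arrestin recruitment was read as luminescence after 1 h with detection reagent at ambient temperature.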
D2 PAM-2: positively modulates the human D2 dopamine receptor allosterically; P14416; HEK293 T-REx D2, calcium flux, EC20 dopamine potentiation; potentiation, % at 10 µM; 340,000 compounds, 0.34% hits;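 active = potentiation over 3 SD above the plate norm, cut at about 30% in these data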; also: 0% is about no effect
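Tetracycline-induced Hek293 Trex D2 cells, force-coupled to calcium, loaded with no-wash calcium dye. Compound added with 180 s kinetic read for agonism, then EC20 dopamine and a further 180 s read for potentiation.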
D2 ag-1: activates the human D2 dopamine receptor; HEK293 T-REx D2 cells, calcium flux agonist mode; activation, % at 2 µM; 340,000 compounds, 0.53% hits; AID 485358;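 active = activation over 3 SD above normal in the single-dose calcium agonist read, cut at about 30% in these data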; also: 0% is about no effect
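Agonism is scored from calcium flux in a force-coupled, inducible HEK293 cell line expressing D2, read kinetically for 180 s after compound addition against dopamine controls.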
D2 ag-2: activates the human D2 dopamine receptor. P14416. DiscoveRx PathHunter D2 beta-arrestin, luminescence, 90 min; 100% = 57 uM dopamine signal. activation, % (no concentration beside the values). 360,000 compounds, 0.084% hits. AID 624465; in the data active = activation above about 40%; inconclusive = between about 15% and that limit
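Agonist mode: compounds alone added to overnight-plated D2 PathHunter cells for 90 min at 37 C, with 57 uM final dopamine (EC100) defining full response. Beta-arrestin recruitment detected by chemiluminescent reagent, read after 1 h at ambient temperature.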
D2 antag: antagonizes the human D2 dopamine receptor; 340,000 compounds, 2% hits; HEK293 TREx D2 cells, calcium flux, dopamine EC80; inhibition, % at 10 µM; P14416; in the data active = inhibition above about 30%; inactive = below that, where a call was filed; also: 0% is about no effect
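HEK293 T-REx D2 cells, tet-induced, calcium dye no-wash. Cpd pintool add, 180 s kinetic, then EC80 DA, 180 s kinetic. Ca flux read.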
Active calls of the source: *; ? = inconclusive; . = no result given.

SMILES	D2 PAM-1	D2 PAM-2	D2 ag-1	D2 ag-2	D2 antag
COCCN(CC(=O)Nc1cccc(C)c1C)C(=O)c1ccc2ccccc2n1	-8.5	7.2	0.4	-1.7	24.6
CCC(NC(=O)c1ccc([N+](=O)[O-])cc1[N+](=O)[O-])c1ccccc1 (stereo not given)	73.5*	7.2	0.6	10.5	-2.4
O=C(CSCC(=O)Nc1cccc2ccccc12)Nc1cccc2ccccc12	-5.5	.	.	1.1	.
CCOc1ccccc1N(CC(=O)Nc1c(C)n(C)n(-c2ccccc2)c1=O)S(=O)(=O)c1ccccc1	-4.8	5.8	0.4	3.3	-11.0
COc1ccccc1-c1cc(C(=O)NC(C)c2ccccc2)no1 (stereo not given)	-15.9	-26.4	0.5	-0.6	60.8*
O=C(NCCS(=O)(=O)N1CCN(c2ccc(F)cc2)CC1)C1CC(=O)N(c2ccccc2)C1 (stereo not given)	6.1	-9.3	-0.1	-0.5	-11.3
CC1=C(C(=O)OCc2ccccc2)C(c2ccccc2)NC(=O)N1 (stereo not given)	52.6*	5.0	-0.1	13.9	3.3
COc1ccc(OC)c(NS(=O)(=O)c2cc3c(cc2Cl)N(C(C)=O)CCO3)c1	.	-2.2	0.4	.	.
CN1CCN(c2ccc(Cl)cc2NC(=O)C2COc3ccccc3O2)CC1 (stereo not given)	-14.3	5.7	0.2	-0.3	1.8
S=c1[nH]nc(-c2ccc(Br)o2)n1Cc1ccccc1	-10.5	34.7*	-0.8	1.5	-12.7
CCC(=O)N(c1nnc(SCC(=O)Nc2ccccc2Cl)s1)C1CC1	2.9	.	.	-1.0	.
CCOC(=O)c1ccc(-c2ccc3[nH]c4ccccc4c(=O)c3c2)cc1F	-0.8	8.8	-0.3	-2.3	30.9*
O=C(CCCc1ccccc1)c1ccccc1	-5.9	26.4	-0.1	-1.4	-11.7
Cc1cnc(C(=O)OCC(=O)NCc2ccccc2)cn1	-2.6	8.0	0.3	-0.2	-2.2
CC1CCCCN1S(=O)(=O)c1cc2c3c(c1)CC(=O)N3CCC2 (stereo not given)	.	-1.0	0.7	.	.
COc1ccc(CNc2nc(NCc3ccc(OC)cc3)c3[nH]cnc3n2)cc1	17.6	3.5	0.0	6.0	41.6*
COc1ccc(C2CC(=O)c3cnc4c(-c5ccccc5)c(C)nn4c3C2)cc1OC (stereo not given)	.	2.6	.	.	.
COc1ccc(-c2cc(C(=O)NCc3ccc(Cl)cc3)no2)cc1OC	-0.2	-7.1	0.0	2.4	-7.5
O=C(NNc1nc2cc3c(cc2s1)OCO3)c1cccc(F)c1	0.0	-13.0	-0.3	3.9	40.0*
COc1cccc(CC2(CO)CCCN(Cc3ccccc3Cl)C2)c1 (stereo not given)	-0.1	-4.9	-1.4	-2.4	-14.9
COc1ccc(N2CCN(S(=O)(=O)CCNC(=O)c3ccc(C(F)(F)F)cc3)CC2)cc1	.	-4.4	1.6	.	.
CC(C)CN(c1ccccc1)S(=O)(=O)c1nnc(NC(=O)c2ccco2)s1	-29.5	4.7	0.2	-2.1	67.8*
CCn1cnc2c1c(=O)n(Cc1nnc3n1-c1ccccc1SC3)c(=O)n2Cc1ccccc1	-0.2	34.4*	1.5	-4.4	5.1
COc1ccc(-n2c(SCC(=O)N3CCOCC3)nc(O)cc2=O)cc1	10.1	1.4	.	-1.5	.
CSc1ccccc1NC(=O)CSc1n[nH]c(C)c1[N+](=O)[O-]	-6.0	0.2	0.3	-1.8	40.7*
SMILES	D2 PAM-1	D2 PAM-2	D2 ag-1	D2 ag-2	D2 antag
COc1cccc(C2NC(=O)NC(C)=C2C(=O)Nc2ccc(C)cc2)c1OC (stereo not given)	-19.3	-3.6	-0.2	-3.3	31.0*
Cc1ccc(C)c(OCCC(=O)OCC(=O)N2c3ccccc3NC(=O)C2(C)C)c1	-15.4	-3.5	-0.3	-2.9	42.3*
COc1cc(C(CC(=O)N2CCCC2)c2c(OC)cc(OC)c3ccc(=O)oc23)cc(OC)c1OC (stereo not given)	-9.4	11.4	-0.3	-0.2	-0.7
O=C(NC1CC(=O)N(c2cccc(F)c2)C1)c1cccs1 (stereo not given)	.	2.6	0.7	.	.
CCOC(=O)/C(N=Nc1ccc2c(c1)OCO2)=C(\C)O	4.4	118.5*	-0.7	2.5	7.9
COc1cccc2c1[C@@H]1CN(CCCCn3c(=O)[nH]c4c(sc5ncc(-c6ccccc6)nc54)c3=O)C[C@@H]1CO2	-34.7	-19.3	1.6	-4.5	55.8*
Cc1nnc(SCC(=O)NCc2ccco2)n1Cc1ccccc1	-15.0	.	.	-0.8	.
O=C(CCN1CCN(CC(=O)Nc2ccccc2F)CC1)Nc1ccccc1F	-32.7	1.6	-0.4	-2.9	6.0
O=C(C1CCN(S(=O)(=O)c2cccc3nsnc23)CC1)N1CCn2c1nc1ccccc12	-58.1	.	.	-16.7	.
CCN(CC)CCSc1nnc2c3cc(F)ccc3n(CC)c2n1	.	28.4	-0.2	.	.
CCNC(=O)C1(C)CCN(Cc2cccc(C(F)(F)F)c2)C1 (stereo not given)	-14.7	.	.	-5.8	.
COc1cccc(-c2nc(NCC3CCCO3)c3ccccc3n2)c1O (stereo not given)	10.3	14.6	0.8	-2.3	3.8
COc1ccc(CN2CCC(C(=O)c3ccc(F)cc3)CC2)cc1	-82.6	-31.4	0.6	2.8	78.5*
COc1cccc(-n2c([S-])c(C(=O)Nc3ccc(C(F)(F)F)cc3)[n+]3ccccc23)c1	.	-23.5	-0.6	.	35.1*
COc1c(Br)cc(Br)cc1/C=N/NC(=O)c1ccncc1	-32.0	-20.4	0.6	2.4	93.5*
O=C(Nc1c(C(=O)N2CCOCC2)cnn1-c1ccccc1)c1cccc(F)c1	-25.9	2.4	0.7	-4.7	18.1
Cc1ccc(/C=N/NC(=O)CN2CCN(Cc3ccccc3)CC2)o1	-1.5	-10.6	0.0	-0.4	4.8
O=C(NCCN1CCOCC1)c1cc2sccc2n1Cc1ccc(F)cc1	-16.1	-26.0	0.1	-2.1	37.8*
OCCC1CN(CCCc2ccccc2)CCN1CCc1ccccc1 (stereo not given)	-22.7	3.0	-0.7	3.3	-16.1
CCOc1ccc2[nH]c(=O)c(CN(CCO)C(c3nnnn3C3CCCCC3)C(C)C)cc2c1 (stereo not given)	8.8	-5.2	0.3	2.4	34.8*
Cc1cccc(NC(=O)CCNS(=O)(=O)c2cccc3nonc23)c1C	-1.3	-6.5	-0.5	3.5	30.7*
N#Cc1ccc(CSc2ccc(S(=O)(=O)N3CCCC3)cn2)cc1	-0.8	0.4	-0.8	-5.0	30.0*
Cc1ccc(S(=O)(=O)Nc2ccc(Cl)cc2)cc1NC(=O)c1cc2c(s1)CCCC2	72.1*	6.7	0.6	7.8	-8.9
COc1cccc(CN(C)C(=O)CC[C@H]2O[C@@H](n3ccc(=O)[nH]c3=O)[C@H](O)[C@@H]2O)c1	-1.6	.	.	-7.1	.
Cc1ccccc1CSCCNC(=O)CN(c1ccccc1)S(=O)(=O)N(C)C	.	-1.1	-0.4	.	.
COc1ccc(-c2csc(C(O)c3ccc(F)cc3)n2)cc1OC (stereo not given)	-8.8	.	.	-0.5	.
